# Inconclusive results are not listed. Entries that show only a call come without a potency. Values without a mark were called inactive. The source made the active and inactive calls. Calls follow the shape of the dose curve; as a rule, active = well fitted curve in the direction sought with a large enough effect; inconclusive = small, poorly fitted or top-dose-only effect, or another doubt; inactive = no such curve, though single readings can be large; an effect the other way counts as inactive or inconclusive. Non-standard residues stand in square brackets, D forms with d. Residues, ends and D or L forms follow the SMILES beside them. *: point of attachment. Nva = CCC[C@H](N)C(=O)O; Cbz = O=C(OCc1ccccc1)*
# Assays:
# [1] = biological target: Calcium and integrin-binding protein 1 (Homo sapiens) (UniProt Q99828); assay: Primary qHTS for Identification of Calcium Integrin Binding Protein 1 (CIB1) Competitor (AID 1508620); details: CIB1-GST / FITC-alphaIIb peptide fluorescence polarization; series mostly up to 57.7 µM;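 also: GST tagged CIB1 binding a fluorescein labelled alphaIIb integrin peptide tracer; top concentration of the series differs between compounds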
# Procedure, shortened: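 Fluorescence polarization competition: CIB1-GST (1 uM final) preincubated with compound 15 min at room temperature, then FITC-labeled alphaIIb peptide (100 nM final) added for another 15 min. Polarization read at Ex 480/Em 540.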
# [2] = Primary qHTS for small molecule stabilizers of the endoplasmic reticulum resident proteome: Secreted ER Calcium Modulated Protein (SERCaMP) assay (AID 1508630); details: SH-SY5Y GLuc-SERCaMP (Gaussia luciferase released on ER calcium loss) secretion, thapsigargin, luminescence; series mostly up to 38.4 µM
# Procedure, shortened: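 GLuc-SERCaMP-expressing SH-SY5Y cells, pretreated 16 h with compound, are challenged with thapsigargin to empty ER calcium stores; after 4 h, coelenterazine is added directly to the medium and luminescence is imaged.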
# [3] = Counterscreen qHTS for small molecule stabilizers of the endoplasmic reticulum resident proteome: GLuc-NoTag assay (AID 1508627); details: Gaussia luciferase NoTag secretion counterscreen, luminescence, thapsigargin 100 nM for final 4 h; series mostly up to 76.4 µM;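 also: SH-SY5Y cells given compound then 100 nM thapsigargin to empty ER calcium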
# Text: Assay Provider: Brandon K. Harvey Ph.D.
# National Institute on Drug Abuse, National Institutes of Health, Baltimore, MD
# Endoplasmic reticulum (ER) dysregulation is associated with human pathologies including neurodegenerative, cardiovascular, muscular, and diabetic conditions. Maintenance of ER calcium is critical for functions of the ER and its depletion can lead to loss of ER resident proteins, in a process termed exodosis. Therapeutic compounds capable of attenuating the redistribution of ER proteins under pathological conditions may slow or stop disease progression. To identify such compounds, we performed a quantitative high-throughput screen (qHTS) using the SERCaMP assay, which monitors secretion of ER resident proteins triggered by calcium depletion. […]
# 8; Detection; Luminescence; ViewLux imaging system […]
# 7; Gaussia luciferase in the medium was measured by adding 1 ul of 0.5x coelenterazine (final concentration 0.07x) prepared in Gaussia Luciferase Glow Assay Buffer (Pierce), without addition of the Cell Lysis Buffer Reagent.
# 8; Luminescence was measured using a ViewLux CCD imaging system (Perkin Elmer) equipped with clear filters. […]
# Chain of Calcium and integrin-binding protein 1 (Homo sapiens) (Q99828 whole entry, looked up): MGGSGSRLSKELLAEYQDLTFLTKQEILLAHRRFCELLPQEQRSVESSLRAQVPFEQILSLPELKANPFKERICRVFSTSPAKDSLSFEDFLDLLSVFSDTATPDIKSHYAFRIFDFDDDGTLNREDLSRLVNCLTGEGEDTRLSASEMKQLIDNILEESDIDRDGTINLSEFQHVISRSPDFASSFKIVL
smiles,measurement,setting,value
CC[C@H]1OC(=O)[C@H](C)[C@@H](O[C@H]2C[C@@](C)(OC)[C@@H](O)[C@H](C)O2)[C@H](C)[C@@H](O[C@@H]2O[C@@H](C)C[C@H](N(C)C)[C@@H]2O)[C@](C)(O)C[C@@H](C)C(=O)[C@H](C)[C@@H](O)[C@]1(C)O,Potency,[1],inactive
C[C@]12CCC(=O)C=C1[C@@H]1CC1[C@H]1[C@H]3[C@@H]4C[C@H]4[C@@]4(CCC(=O)O4)[C@@]3(C)CC[C@H]12 (stereo partly specified),Potency,[1],inactive
same,outcome,[2],inactive
C=CC(=O)Nc1cccc(Nc2nc(NC3CCC(N(C)C)CC3)nc3c2ncn3C(C)C)c1 (stereo unspecified),Potency,[1],inactive
C=CC(=O)Nc1cc(NC(=O)c2ccc(C)c(NC(=O)c3ccno3)c2)cc(C(F)(F)F)c1,Potency,[1],inactive
same,outcome,[2],inactive
C=CCNc1c(O)cc2c(O)c1C[C@@H](C)C[C@H](OC)[C@@H](O)[C@@H](C)C=C(C)[C@H](OC(N)=O)[C@@H](OC)C=CC=C(C)C(=O)N2,Potency,[1],inactive
same,outcome,[2],inactive
CCNC(=O)c1cc2c(-c3cc(OCCN4CCCC4)c(Cl)cc3Cl)nc(N)nc2s1,Potency,[1],inactive
same,outcome,[2],inactive
O=c1[nH]c(=O)n([C@H]2C[C@@H](O)[C@@H](CO)O2)cc1F,Potency,[1],inactive
same,outcome,[2],inactive
O=C(O)[C@H](CC(=O)N1C[C@@H]2CCCC[C@H]2C1)Cc1ccccc1,Potency,[1],inactive
same,outcome,[2],inactive
C[C@@]12C(=O)OC(=O)[C@@]1(C)C1CCC2O1,Potency,[1],inactive
COc1cc(N2CCC(C(N)=O)CC2)ccc1Nc1nc(N)c(Cl)c(Nc2ccccc2S(=O)(=O)C(C)C)n1,Potency,[1],inactive
same,outcome,[2],inactive
CC(C=CC=C(C)C=CC1=C(C)CCCC1(C)C)=CC=CC=C(C)C=CC=C(C)C=CC1=C(C)CCCC1(C)C,Potency,[1],inactive
CCOC(=O)N1CCN([N+]([O-])=NOc2ccc([N+](=O)[O-])cc2[N+](=O)[O-])CC1,Potency,[1],inactive
same,outcome,[2],inactive
Cn1c(Nc2ccc(C(F)(F)F)cc2)nc2cc(Oc3ccnc(-c4ncc(C(F)(F)F)[nH]4)c3)ccc21,Potency,[1],inactive
CCC[C@@H](C=O)NC(=O)[C@H](CC(C)C)NC(=O)[C@H](CC(C)C)NC(=O)OCc1ccccc1 (Cbz-Leu-Leu-[Nva]-aldehyde),Potency,[1],inactive
same,outcome,[2],inactive
O=C(C[C@@H]1CC=CCCC(=O)O[C@H](c2ccccc2)CNC1=O)NCc1ccc(Cl)cc1,Potency,[1],inactive
CC(C)(O)[C@H]1CC[C@@](C)([C@H]2[C@@H](O)C[C@@]3(C)[C@@H]4C[C@H](O[C@@H]5O[C@H](CO)[C@@H](O)[C@H](O)[C@@H]5O)[C@H]5C(C)(C)[C@@H](O[C@@H]6OC[C@@H](O)[C@H](O)[C@@H]6O)CC[C@@]56C[C@@]46CC[C@]23C)O1,Potency,[1],inactive
C[N+]1(C)[C@@H]2C[C@@H](OC(=O)C(O)(c3cccs3)c3cccs3)C[C@H]1[C@@H]1O[C@@H]12,Potency,[1],inactive
COC(=O)[C@@H]1CC2=CC(=O)CC[C@]2(C)[C@@]23O[C@@H]2C[C@@]2(C)[C@H](CC[C@@]24CCC(=O)O4)[C@@H]13,Potency,[1],inactive
same,outcome,[2],inactive
CC(=O)NCC(=O)N1[C@H]2CC[C@H]1c1cc(Nc3ncc(C(F)(F)F)c(NC4CCC4)n3)ccc12,Potency,[1],inactive
same,outcome,[2],inactive
CNC(=O)Nc1ccc(-c2nc(N3CC4CCC(C3)O4)c3cnn(C4CCC5(CC4)OCCO5)c3n2)cc1,Potency,[1],inactive
C[C@@H](Oc1ccc2[nH]nc(C=Cc3cnn(CCO)c3)c2c1)c1c(Cl)cncc1Cl,Potency,[1],inactive
same,outcome,[2],inactive
CCCNC(=O)[C@H]1O[C@H]1C(=O)N[C@H](C(=O)N1CCC[C@@H]1C(=O)OC)C(C)CC (stereo partly specified),Potency,[1],inactive
same,outcome,[2],inactive
NC(=NCCCCCCN=C(N)N=C(N)Nc1ccc(Cl)cc1)N=C(N)Nc1ccc(Cl)cc1,Potency,[1],inactive
same,outcome,[2],inactive
CO[C@@H]1[C@@H](O)[C@H](O)[C@@H](n2c3c(Cl)cccc3c3c4c(c5c6cccc(Cl)c6[nH]c5c32)C(=O)NC4=O)O[C@@H]1CO,Potency,[1],inactive
same,outcome,[2],inactive
C[C@H](NCc1ccc2c(c1)nc(NC(=O)c1ccc(-c3cn[nH]c3)s1)n2CCc1ccccc1)C(C)(C)C,Potency,[1],inactive
N#CNC(=NCCCCCCOc1ccc(Cl)cc1)Nc1ccncc1,Potency,[1],inactive
C[C@H](NC(=O)C(C#N)=Cc1cccc(Br)n1)c1ccccc1,Potency,[1],inactive
NC(=O)c1ncn([C@@H]2O[C@H](CO)[C@@H](O)[C@@H]2O)c1N,Potency,[1],inactive
CCCCCCCCc1ccc(CCC(N)(CO)CO)cc1,Potency,[1],inactive
same,outcome,[2],inactive
Nc1ccc(C(=O)Nc2cccc(-c3nc(N4CCOCC4)c4oc5ncccc5c4n3)c2)cn1,Potency,[1],inactive
same,outcome,[2],inactive
C=CC[C@@H]1C=C(C)C[C@H](C)C[C@H](OC)[C@H]2O[C@@](O)(C(=O)C(=O)N3CCCC[C@H]3C(=O)O[C@H](C(C)=C[C@@H]3CC[C@H](O)[C@H](OC)C3)[C@@H](C)[C@@H](O)CC1=O)[C@@H](C)C[C@@H]2OC,Potency,[1],inactive
same,outcome,[3],inactive
OCCN1C[C@H](O)[C@@H](O)[C@H](O)[C@@H]1CO,Potency,[1],inactive
O=C1NC(=O)C(=Cc2ccc3nccc(-c4ccncc4)c3c2)S1,Potency,[1],inactive
same,outcome,[2],inactive
O=C(C=Cc1ccc(CN(CCO)CCc2c[nH]c3ccccc23)cc1)NO,Potency,[1],inactive
same,outcome,[2],inactive
Nc1nc(=O)n([C@H]2CSC(CO)O2)cc1F (stereo partly specified),Potency,[1],inactive
same,outcome,[2],inactive
CC(C)OC(=O)[C@H](C)N[P@](=O)(OC[C@H]1O[C@@H](n2ccc(=O)[nH]c2=O)[C@](C)(F)[C@H]1O)Oc1ccccc1,Potency,[1],inactive
same,outcome,[2],inactive
C#C[C@]1(O)CC[C@@H]2[C@@H]3CCC4=CC(=O)CC[C@@H]4[C@H]3CC[C@@]21CC,Potency,[1],inactive
same,outcome,[2],inactive
OCc1ccccc1O[C@@H]1O[C@H](CO)[C@H](O)[C@H](O)[C@H]1O,Potency,[1],inactive
same,outcome,[2],inactive
CC[C@]12C=CCN3CC[C@@]4(c5cc([C@@]6(C(=O)OC)C[C@H]7C[C@@H](C(C)(F)F)CN(Cc8c6[nH]c6ccccc86)C7)c(OC)cc5N(C)[C@H]4[C@@](O)(C(=O)OC)[C@H]1OC(C)=O)[C@@H]32,Potency,[1],inactive
same,outcome,[2],inactive
CCOc1cc2ncc(C#N)c(Nc3ccc(OCc4ccccn4)c(Cl)c3)c2cc1NC(=O)C=CCN(C)C,Potency,[1],inactive
same,outcome,[2],inactive
COc1cc(C)c(Sc2cnc(NC(=O)c3ccc(CNC(C)C(C)(C)C)cc3)s2)cc1C(=O)N1CCN(C(C)=O)CC1 (stereo unspecified),Potency,[1],inactive
same,outcome,[2],inactive
CCC(C(=O)O)C1CCC(C)C(C(C)C(O)C(C)C(=O)C(CC)C2OC3(C=CC(O)[C@@]4(CC[C@](C)(C5CC[C@@](O)(CC)C(C)O5)O4)O3)C(C)CC2C)O1 (stereo partly specified),Potency,[1],inactive
same,outcome,[2],inactive
C=C1C[C@@]2(O)O[C@@]3(C[C@H]2C(C)C)[C@H](C)CC[C@H]13,Potency,[1],inactive
same,outcome,[2],inactive
C[C@H]1O[C@H](O[C@H]2[C@H](O)[C@@H](O)[C@@H](O[C@H]3[C@H](O)[C@@H](O)C(O)O[C@H]3CO)O[C@H]2CO)[C@H](O)[C@@H](O)[C@H]1N[C@H]1C=C(CO)[C@@H](O)[C@H](O)[C@@H]1O (stereo partly specified),Potency,[1],inactive
same,outcome,[2],inactive
c1cc(CN2CCCNCCNCCCNCC2)ccc1CN1CCCNCCNCCCNCC1,Potency,[1],inactive
same,outcome,[2],inactive
COc1cc([C@@H]2c3cc4c(cc3[C@@H](O[C@@H]3O[C@@H]5CO[C@@H](c6cccs6)O[C@@H]5[C@H](O)[C@@H]3O)[C@H]3COC(=O)[C@H]23)OCO4)cc(OC)c1O,Potency,[1],inactive
same,outcome,[2],inactive
CC[C@H](CC[C@@H](C)[C@H]1CC[C@H]2[C@@H]3CC=C4C[C@@H](O)CC[C@]4(C)[C@@H]3CC[C@]12C)C(C)C,Potency,[1],inactive
same,outcome,[2],inactive
O=C(O)C(=O)Nc1cccc(C2=NN=N[N]2)c1,Potency,[1],inactive
same,outcome,[2],inactive
COC(=O)C=CC(=O)OC,Potency,[1],inactive
same,outcome,[2],inactive
Cc1[nH]c(C=C2C(=O)Nc3ccccc32)c(C)c1CCC(=O)O,Potency,[1],inactive
same,outcome,[2],inactive
N#CC(=C(O)c1ccc(Cl)cc1Cl)c1nc2cc(Cl)ccc2c(=O)[nH]1,Potency,[1],inactive
same,outcome,[2],inactive
COc1cc2c(cc1O)CCC1C2CC[C@@]2(C)C1CC[C@@H]2O (stereo partly specified),Potency,[1],inactive
same,outcome,[2],inactive
COc1ccc(C(C)=O)c(O)c1,Potency,[1],inactive
same,outcome,[2],inactive
Cn1cc(C=CC(=O)c2cccc(F)c2)cc1C=CC(=O)NO,Potency,[1],inactive
same,outcome,[2],inactive
CCC[C@H]1C[C@H](C(=O)N[C@@H]([C@@H]2O[C@@H](SC)[C@@H](O)[C@@H](O)[C@@H]2O)[C@H](C)Cl)N(C)C1,Potency,[1],inactive
same,outcome,[2],inactive
CC(=O)O[C@@]12CO[C@H]1C[C@H](O)[C@@]1(C)C(=O)[C@H](O)C3=C(C)[C@@H](OC(=O)C(O)[C@@H](NC(=O)OC(C)(C)C)c4ccccc4)C[C@@](O)([C@@H](OC(=O)c4ccccc4)[C@@H]21)C3(C)C (stereo partly specified),Potency,[1],inactive
same,outcome,[2],inactive
CCN(CC)CCNC(=O)c1c(C)[nH]c(C=C2C(=O)Nc3ccc(F)cc32)c1C,Potency,[1],inactive
same,outcome,[2],inactive
Cc1onc(-c2ccccc2)c1C(=O)N[C@@H]1C(=O)N2[C@@H](C(=O)O)C(C)(C)S[C@@H]12,Potency,[1],inactive
same,outcome,[2],inactive
COc1cc([C@@H]2c3cc4c(cc3[C@H](O)[C@H]3COC(=O)[C@@H]23)OCO4)cc(OC)c1OC,Potency,[1],inactive
same,outcome,[2],inactive
CON=C(C(=O)N[C@@H]1C(=O)N2C(C(=O)O)=C(Cn3ccc(=N)n3CCO)CS[C@H]12)c1csc(N)n1,Potency,[1],inactive
same,outcome,[2],inactive
CCC(C=C[C@@H]1OC(=O)C=C[C@H]1C)=C[C@H](C)CC=CC(C)=C[C@@H](C)C(=O)[C@@H](C)[C@H](O)[C@@H](C)CC(C)=CC(=O)O,"activity change, negative = inhibition",[1],3.68% [at 2.24 µM]
same,"activity change, negative = inhibition",[2],41.2% [at 1.51 µM]
CC(C)(C)c1nc2c3cc[nH]c(=O)c3c3cc(F)ccc3c2[nH]1,Potency,[1],inactive
same,outcome,[2],inactive
CC(N[C@H]1CCCC[C@H]1NC(=O)c1ccc(Cl)cc1)c1cccc2ccccc12 (stereo partly specified),Potency,[1],inactive
same,outcome,[2],inactive
O=C(CCCCCCC(=O)Nc1cccnc1)NO,Potency,[1],inactive
same,outcome,[2],inactive
NC[C@H]1O[C@H](O[C@H]2[C@@H](O)[C@@H](O[C@H]3O[C@H](CO)[C@@H](O)[C@H](N)[C@@H]3O)[C@H](N)C[C@@H]2N)[C@H](N)C[C@H]1O,Potency,[1],inactive
same,outcome,[2],inactive

# Reference: PubChem BioAssay (NCATS)
